# Experimental data: PubChem BioAssay
# Test: small-molecule binders of probe aLefty1, primary screen, biochemical, small-molecule microarray, 635/667 nm fluorescence (AID 1153);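 note: score merges spot fluorescence with signal-to-noise ratio from the scanned slide images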
# Settings: higher = more signal
row,Structure (SMILES),composite z-score
1,CCOC(=O)[C@H](Cc1ccccc1)NC(=O)CCC1CC(OC(=O)NCc2cccc3ccccc23)CC2(CCCC(COC(=O)NCc3cccc(C(F)(F)F)c3)O2)O1 (stereo partly specified),-0.0984
2,COC(=O)CC=C[C@@H](C)[C@@H](C=NOC(C)CN1CCCc2nc(C)c(C)cc21)OC (stereo partly specified),-0.202
3,COC(=O)[C@@H]1CC[C@H](C)[C@@H](c2ccc(C)cc2)N1C(=O)c1ccc(C=NO[C@H](C)c2cn([C@H](CO)Cc3ccccc3)nn2)cc1,0.342
4,CO[C@@H]1C=CCC(=O)N[C@@H](C)C(=O)OC[C@@H](OC)[C@H](C)CCCC(=O)OC[C@H]1C,0.0816
5,COc1ccc(O[C@H]2C=C[C@@H](c3ccccc3)O[C@@H]2CON=C(C)C)cc1,0.407
6,CCOC(=O)[C@H](CC(C)C)NC(=O)CCC1CC(OC(=O)NCc2cccc3ccccc23)CC2(CCCC(COC(=O)NCCOC)O2)O1 (stereo partly specified),-0.0559
7,CCCCC#C[C@@H]1C=C[C@H](Oc2ccc(C(=O)OC)cc2)[C@@H](COC(=O)OCC)O1,-0.0559
8,Cc1ccc(S(=O)(=O)n2c3ccccc3c3nnc(C(=O)c4ccccc4)nc32)cc1,-0.179
9,COc1ccc(O[C@H]2C=C[C@@H](c3ccccc3)O[C@@H]2CON=CC[C@@H]2C=C[C@H](OC(C)=O)[C@@H](COC(C)=O)O2)cc1,-0.0054
10,O=C(NN=C1C[C@@H](O)[C@@H](O)[C@@H]2[C@@H]3C(=O)N(Cc4ccccc4)C(=O)[C@@H]3CC[C@@H]12)OCc1ccccc1,0.0837
11,COc1ccc(O[C@H]2C=C[C@@H](c3ccccc3)O[C@@H]2COC(=O)CCC(C)=NO[C@@H]2O[C@H](COC(C)=O)[C@@H](OC(C)=O)[C@H](OC(C)=O)[C@H]2OC(C)=O)cc1,-0.019
12,CO[C@H]1COC(=O)CC=C[C@H](C)[C@@H](OC)COC(=O)[C@@H](C)NC(=O)CC=C[C@@H]1C,-0.152
13,CC(C)[C@@H](OCc1ccccc1)[C@H](C)C=NOC[C@@H](O)COCc1ccco1,-0.866
14,CCCCC#C[C@@H]1C=C[C@H](OC(C)=O)[C@@H](COC(C)=O)O1,-0.0111
15,CO[C@@H]1COC(=O)[C@@H](C)COC(=O)[C@@H](C)NC(=O)CC=C[C@@H]1C,0.682
16,C[C@H]1Cc2c(COc3ccccc3)nc3c(c2CO1)CN(CCOc1ccccc1)CC3,0.2
17,CCCNC(=O)OC[C@H]1O[C@H](CCON=C(C)CCC(=O)OC[C@H]2O[C@H](c3ccccc3)C=C[C@@H]2Oc2ccc(OC)cc2)C=C[C@@H]1Oc1ccc(OC)cc1,-0.0477
18,CCOC(=O)NN=C1C[C@@H](O)[C@@H](O)[C@@H]2[C@@H]3C(=O)N(C(C)(C)C)C(=O)[C@@H]3CC[C@H]12,0.0701

row,Structure (SMILES),composite z-score
1,C[C@@H](ON=C1[C@H]2CCn3c(=O)n(-c4ccccc4)c(=O)n3[C@H]2[C@H](O)[C@@H]2O[C@H]12)c1cn([C@@H]2COC[C@H]2O)nn1,-0.255
2,COc1ccc(COC(=O)NN=C2C[C@@H](O)[C@@H](O)[C@@H]3[C@@H]4C(=O)N(C5CCCCC5)C(=O)[C@@H]4CC[C@H]23)cc1,-0.0611
3,CC(=O)OC[C@H]1O[C@H](C#Cc2ccccc2)C=C[C@@H]1OC(C)=O,-0.234
4,O=C1CCCC=C1C(CCc1ccccc1)OC(=O)c1ccc(Br)cc1 (stereo unspecified),0.16
5,CCN1C(=O)[C@@H]2[C@H]3C(=CC[C@@H]2C1=O)C1(OCCCO1)[C@H]1O[C@H]1[C@H]3O,0.167
6,O=C1[C@H]2[C@H]3[C@H](O)[C@H](O)CC(=NOCc4ccccc4)[C@@H]3CC[C@H]2C(=O)N1C[C@@H]1CCCO1,-0.28
7,COC(=O)[C@H]1O[C@@H](c2c(OC)c(OC)c(C)c(OC)c2OC)[C@H](C)[C@@H](O)[C@H]1C,-0.0505
8,C#CCCCON=C1C[C@@H](O)[C@@H](O)[C@@H]2[C@@H]3C(=O)N(C(C)(C)C)C(=O)[C@@H]3CC[C@H]12,0.571
9,C=CC[C@@H]1C=C[C@H](ON=C(C)CCN2CCc3nc(-c4ccccc4)c(-c4ccccc4)cc3C2)[C@@H](CO)O1,0.0446
10,CC(C)=CCCC(C)=CCON=C1C[C@@H](O)[C@@H](O)[C@@H]2[C@@H]3C(=O)N(Cc4ccccc4)C(=O)[C@@H]3CC[C@H]12,-0.0197
11,C[n+]1ccc(-c2ccc(CO)cc2)cc1,-0.0303
12,CC(C)=CCCC(C)=CCON=C1C[C@@H](O)[C@@H](O)[C@@H]2[C@@H]3C(=O)N(c4cccc(Oc5ccccc5)c4)C(=O)[C@@H]3CC[C@@H]12,-0.0501
13,CO[C@@H]1COC(=O)[C@H](CCSC)NC(=O)CC=C[C@@H](C)COC(=O)[C@H](C)NC(=O)CC=C[C@H]1C,-0.231
14,CON=CC[C@@H]1C=C[C@H](OC(C)=O)[C@@H](COC(C)=O)O1,0.171
15,CC(C)CON=C1C[C@@H](O)[C@@H](O)[C@@H]2[C@@H]3C(=O)N(c4ccc(F)cc4F)C(=O)[C@@H]3CC[C@H]12,0.144
16,CC(C)(C)N1C(=O)[C@H]2[C@H]3[C@H](O)[C@H](O)CC(=NOCc4ccccc4)[C@H]3CC[C@H]2C1=O,0.57
17,C[C@@H](c1ccccc1)N1C(=O)[C@H]2[C@H]3[C@H](O)[C@H](O)CC(=NOCc4ccccc4)[C@H]3CC[C@H]2C1=O,-0.0518
18,CCOC(=O)[C@H](Cc1ccccc1)NC(=O)CCC1CC(OC(=O)NCc2cccc3ccccc23)CC2(CCCC(COC(=O)NCC(c3ccccc3)c3ccccc3)O2)O1 (stereo partly specified),-0.116
